Bioassay records (PubChem)
BAZ2B inh: inhibitors of human BAZ2B bromodomain. Q9UIF8. AlphaScreen BAZ2B-H3K14Ac peptide displacement. Potency, µM (highest dose often 114 µM), without a hit: top-dose activity change, negative = inhibition, most hits filed as inhibitors. actives 4.4% (n = 360,000). AID 504333; note: % is set by controls: 0 for no effect and ±100 for the full control effect; nearly all actives have a fitted effect of over 60% in size
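In this displacement format the biotinylated H3(5-23) peptide acetylated at Lys14 serves as ligand at 50 nM, with BAZ2B at 50 nM in PBS pH 7.4 containing 0.01% Tween-20. Donor and acceptor beads are 10 ug/mL final.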
PLK1 PBD inh: PLK1 (human) polo-box domain binding inhibition | Potency, µM, for inactives: max response, negative = inhibition, hits mostly inhibitors | AID 720504 | actives 2.8% (n = 360,000) | Plk1 PBD binding of FITC phosphopeptide, fluorescence polarization | P53350; note: series mostly up to about 57 µM; % is set by controls: 0 for no effect and ±100 for the full control effect; nearly all actives have a fitted effect of over 65% in size
Target sequence (P53350 whole entry, looked up, the tested form may be a part): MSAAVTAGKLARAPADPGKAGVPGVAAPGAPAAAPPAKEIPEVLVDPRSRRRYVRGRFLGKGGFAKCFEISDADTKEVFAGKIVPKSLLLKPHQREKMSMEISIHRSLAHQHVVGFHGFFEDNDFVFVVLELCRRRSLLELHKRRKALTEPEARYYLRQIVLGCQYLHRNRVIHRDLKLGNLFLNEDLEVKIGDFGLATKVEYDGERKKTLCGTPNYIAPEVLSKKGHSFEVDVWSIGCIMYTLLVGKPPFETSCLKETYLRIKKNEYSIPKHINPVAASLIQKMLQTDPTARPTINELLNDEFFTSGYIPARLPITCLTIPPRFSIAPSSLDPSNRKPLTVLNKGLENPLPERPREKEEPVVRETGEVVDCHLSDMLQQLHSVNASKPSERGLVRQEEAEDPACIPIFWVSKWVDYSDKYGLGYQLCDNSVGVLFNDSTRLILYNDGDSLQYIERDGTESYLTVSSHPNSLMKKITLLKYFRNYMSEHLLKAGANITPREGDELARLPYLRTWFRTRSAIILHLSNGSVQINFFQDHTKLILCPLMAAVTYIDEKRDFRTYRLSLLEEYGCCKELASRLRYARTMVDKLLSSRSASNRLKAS
JMJD2A Tudor inh: inhibitors of human JMJD2A Tudor domain | O75164 | actives 4.4% (n = 390,000) | Potency, µM (highest dose often 114 µM), for the others: at the top dose activity change, negative = inhibition, most hits filed as inhibitors | AlphaScreen JMJD2A-Tudor / H3K4me3 peptide binding; note: % is set by controls: 0 for no effect and ±100 for the full control effect; nearly all actives have a fitted effect of over 50% in size
HP1b chromo inh: HP1-beta chromodomain-methylated histone interaction inhibition | AlphaScreen HP1-beta / biotin-H3K9me3 peptide binding | Potency, µM (titrated, usually from 114 µM), for inactives: at the top dose activity change, negative = inhibition, most hits filed as inhibitors | actives 0.56% (n = 390,000); note: nearly all actives have a fitted effect of over 70% in size
Target sequence (P83916 whole entry, looked up): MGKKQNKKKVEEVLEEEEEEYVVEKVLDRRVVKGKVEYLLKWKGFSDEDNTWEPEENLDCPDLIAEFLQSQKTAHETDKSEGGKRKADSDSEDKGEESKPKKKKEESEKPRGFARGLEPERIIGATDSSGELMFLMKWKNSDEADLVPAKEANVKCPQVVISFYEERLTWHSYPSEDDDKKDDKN
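Compound inhibition of the preformed complex between 50 nM HP1-beta and 50 nM biotinylated H3K9me3 peptide was read by AlphaScreen. Buffer was PBS pH 7.4 with 0.01% Tween-20. Incubations ran 30 min at room temperature, with 10 ug/mL donor/acceptor beads.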
ALOX12 inh: blocks human arachidonate 12S-lipoxygenase. purified 12hLO, xylenol orange hydroperoxide absorbance. Potency, µM (doses to about 108 µM), without a hit: top-dose activity change, negative = inhibition, actives largely listed as inhibitors. actives 1.1% (n = 580,000). P18054; note: % is set by controls: 0 for no effect and ±100 for the full control effect
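Purified human 12hLO at 150 nM in 25 mM Hepes, 0.01% Triton X-100, pH 7.0, preincubated 15 min at room temperature with compound. Reaction started with 40 uM arachidonic acid, 30 min at room temperature. Hydroperoxide measured by Fe-xylenol orange, 573/405 nm absorbance ratio.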
G9a block: blocks human histone lysine methyltransferase G9a | Q96KQ7 | Potency, µM (series often up to 102 µM), without a hit: at the top dose activity, negative = inhibition, actives largely listed as inhibitors | G9a H3K9 monomethylation, AlphaScreen, 2 h | AID 504332 | actives 8.8% (n = 350,000); note: % is set by controls: 0 for no effect and ±100 for the full control effect; nearly all actives have a fitted effect of over 75% in size
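Using a bead-based AlphaScreen, monomethylated H3K9 product from 2 h room-temperature reactions (G9a 20 nM, peptide 500 nM, SAM 20 uM) was detected with 0.5 ug/mL rabbit anti-H3K9me1 antibody.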
* = called active by the depositor; ? = inconclusive; . = no result given; [ ] = remark or other dose. Shown are actives, neighbours in structure and some others; about 9% of the full set was active somewhere. Calls come from the whole dose curve; as a rule, active = well fitted curve in the direction sought with a large enough effect; inconclusive = small, poorly fitted or top-dose-only effect, or another doubt; inactive = no such curve, though single readings can be large; an effect the other way counts as inactive or inconclusive. Potency is the fitted concentration of half-maximal effect.

SMILES	BAZ2B inh	PLK1 PBD inh	JMJD2A Tudor inh	HP1b chromo inh	ALOX12 inh	G9a block
O=C(O)c1ccc2c(c1)C(=O)N([C@H](Cc1ccccc1)C(=O)O)C2=O	79.4µM*	.	-27.6%	.	.	4.5%[12.7 µM]
Cn1c(=O)n(C)c2cc(/C=N/NC(=O)c3ccc(Cl)cc3)ccc21	0.6%	29.9µM*	-7.4%[11.4 µM]	9.4%	-1.5%	?
Cn1c(CNC(=O)CCNC(=O)Cc2ccc(F)cc2)cc(=O)n(C)c1=O	.	.	.	.	-18.7%	.
CCOC(=O)c1cc(-c2ccccc2)sc1NC(=O)c1ccc(OC)c(OC)c1	8.8%	4.74µM*	?	?	11.2µM*	3.55µM*
C=CCOc1c(Br)cc(CNn2cn[nH]c2=S)cc1OC	-10.9%	-14.9%	79.4µM*	21.6%	-11.3%	-130.9%[59 µM]
Cc1cc(=O)n2[nH]c(C(=O)O)nc2n1	?	-9.6%	8.91µM*	-26.9%	?	?
Cc1ccc(S(=O)(=O)N2CCN(C(=O)c3ccc(Br)o3)CC2)c(C)c1	-29.6%	-11.9%	-22.1%	-17.1%	?	79.4µM*
CN(C)c1nc(N(C)C)nc(N2CC(=O)N(c3ccccc3)C2=N)n1	-27.4%	-2.2%	-5.4%	55.4%	15.2%	?
COc1ccc2c(c1)C(n1c(C)ccc1C)C(=O)N2C (configuration not stated)	.	.	.	.	11.2µM*	.
COc1ccc(CCNC(=S)N2CCN(S(=O)(=O)c3cccc(F)c3)CC2)cc1	12.4%	-19.4%	2.1%	10.1%	9.5%	50.1µM*
COc1ccc(NC(=O)CN(C)S(=O)(=O)c2ccc(C)cc2)c([N+](=O)[O-])c1	-6.4%	4.2%	-12.8%	12.5%	-20.2%	31.6µM*
Cc1nn(CC(=O)NCC(C)N2CCCC2)c(=O)c2ccccc12 (configuration not stated)	.	.	.	.	-12.8%	.
CCCC/C=C1/CCC(CN(C)C)C1=O (configuration not stated)	.	11.9µM*	-15.3%	23.2%	.	.
CCCC(=O)Nc1ccc2c(c1)nc(CCN1CCN(c3ccccn3)CC1)n2C	2.2%	-7.5%	-12.1%	30.6%	5.5%	-0.2%
FC(F)(F)c1cccc(N2CCN(Cc3cccnc3)CC2)c1	-33.6%	-5.9%	1.26µM*	?	-10.0%	14.1µM*
COc1ccc(CN2C(=O)c3ccccc3C2C(=O)NC2CCCC(C)C2C)c(OC)c1 (configuration not stated)	-35.4%	3.7%	-8.5%	40.8%	-8.2%	15.5%[59 µM]
CCn1c(SCC(=O)N/N=C/c2c[nH]c3ccccc23)nnc1-c1ccc(Cl)cc1	-37.7%	-1.0%	-7.1%[57.1 µM]	19.3%	2.9%	12.6%[59 µM]
COc1cc(C(=O)NCC(=O)N/N=C/c2cccc(OC(=O)c3ccco3)c2)cc(OC)c1OC	-25.7%	-18.9%	-16.3%	46.9%	-0.1%	1.2%
CN(C)c1ccc(/C=C2/C[N+](C)(C)C/C(=C/c3ccc(N(C)C)cc3)C2=O)cc1	.	38.8%	39.8µM*	39.8µM*	50.1µM*	.
Cc1nc(CN2CCN(S(=O)(=O)c3ccc(F)c(F)c3)CC2)cs1	.	.	.	.	48.9%	.
COc1ccc(CNCc2cccc3[nH]ccc23)cc1	.	.	.	.	-8.8%	.
COC(=O)/C(=C\C(=O)c1ccc([N+](=O)[O-])cc1)Nc1ccc(OC)cc1	5.62µM*	-3.5%	17.8µM*	11.2µM*	?	.
COc1ccc(N(C(=O)CNC(=O)c2cccs2)C(C(=O)NC2CCCC2)c2cccnc2)cc1 (configuration not stated)	-15.2%	-17.3%	5.5%	59.0%	6.2%	-2.2%
O=C(O)c1ccc(/C=N/NC(=S)NCCN2CCOCC2)cc1	-5.2%	-8.4%	31.6µM*	27.3%	14.2%	-41.6%
CCOC(=O)c1ccc2ncc(C(=O)OCC)c(NCCN3CCOCC3)c2c1	-26.2%	-2.5%	-10.8%	42.6%	-61.9%	-0.2%
SMILES	BAZ2B inh	PLK1 PBD inh	JMJD2A Tudor inh	HP1b chromo inh	ALOX12 inh	G9a block
CCOC(=O)c1c(NC(=O)COc2cccc(C)c2C)sc(C(C)=O)c1C	23.0%	.	-6.9%	54.0%	-11.9%	32.0%[59 µM]
O=C(CSc1n[nH]c(-c2ccncc2)n1)NCCc1ccccc1	4.9%	-1.2%	3.1%	39.4%	0.0%	2.7%[59 µM]
COc1cc(NC(=S)NC(=O)c2ccccc2F)ccc1NC(=O)c1ccco1	0.9%	-19.3%	?	?	-11.5%	7.94µM*
COC(=O)c1ccc(Cn2c(CN3CCOCC3)nc3ccccc3c2=O)o1	-3.9%	-2.2%	-4.4%	31.6%	0.5%	-35.5%[59 µM]
CCOC(=O)c1cccc(NC(=O)CSc2nc3cc4ccccc4cc3[nH]2)c1	0.5%	.	-12.0%	35.8%	-13.1%	?
NC[C@@H]1O[C@H](C23CC4CC(CC(C4)C2)C3)Cc2c1ccc(O)c2O	?	-13.2%	?	-3.3%	?	15.8µM*
CSCC(=O)Nc1ccc(C(=O)NCC(F)(F)F)cc1	.	.	.	.	6.6%	.
CCOc1ccc(C(N)=O)cc1OC	8.7%	-3.0%	-7.5%	28.0%	-47.7%	10.4%[12.7 µM]
COc1ccccc1C(=O)NC(CCSC)C(=O)Nc1ccc(C)c(S(=O)(=O)N2CCOCC2)c1 (configuration not stated)	.	-0.8%	-33.2%	10.8%	46.7%	.
CCOC(=O)c1c(NC(=O)C(CC)Oc2ccccc2)sc2c1CCCC2 (configuration not stated)	.	.	.	.	19.6%	.
O=S(=O)(Nc1nc2ccccc2nc1N1CCc2ccccc2C1)c1ccc(Br)cc1	-7.9%	?	0.3%	53.6%	-4.8%	8.91µM*
Cc1ccc(SSc2cc(C)ccc2N)c(N)c1	50.1µM*	0.336µM*	7.94µM*	14.1µM*	10µM*	?
CCOC(=O)c1[nH]c2ccccc2c1NC(C)=O	-1.7%	-6.8%	-16.6%	31.2%	12.4%[57.4 µM]	21.1%[12.7 µM]
O=c1c2ccccc2nc2sc3ccccc3n12	2.8%	-21.2%	-1.4%[11.4 µM]	29.4%	167.4%	5.3%[59 µM]
CCCCNC(=O)CS(=O)Cc1nc(-c2cccs2)oc1C (configuration not stated)	-2.2%	?	-8.8%	34.7%	-3.5%	50.1µM*
CN(C)CCCN(C(=O)c1ccc2c(c1)CCCC2)c1nc2ccc(Cl)cc2s1	?	-11.0%	39.8µM*	-38.5%	?	?
CC(C)=CCC/C(C)=C/COc1c2occc2cc2ccc(=O)oc12	.	-2.9%	27.2%	95.3%	?	.
CCOC(=O)c1[nH]c2ccccc2c1NC(=S)Nc1ccccc1	?	-23.3%	-14.5%	-6.7%	?	44.7µM*
Cc1ccn2c(Nc3ccc4c(c3)OCO4)c(-c3ccc(Cl)cc3)nc2c1	.	.	-32.7%	-8.8%	-1.9%	2.82µM*
CCCCCCc1nnc(NC(=O)c2ccco2)s1	-5.4%	-17.7%	1.3%	26.8%	26.9%	50.4%
